Source: PubChem
HCV inhibitor: inhibitors of hepatitis C virus infection; Huh7.5.1 HCVcc-Cre infection, luciferase reporter, 44 h; Potency, µM (doses to about 41.8 µM), for the others: at the highest dose activity change, negative = inhibition, hits mostly inhibitors; actives 3.4% (n = 340,000); AID 651820; also: potency is read from the fitted curve at half-maximal effect; % is scaled to controls: 0 for no effect and ±100 for the full control effect
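Compounds are dispensed onto cells plated 4 h earlier at 1,000 per well, with HCVcc-Cre virus (about 0.5 moi) added next. Following 44 h of culture, luminescent signal is measured for 15 sec after 15 min with substrate at room temperature.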
Cycloheximide cs: counter-screen hit for Shiga toxin inhibitors, cycloheximide; cell reporter, cycloheximide protein synthesis inhibition counterscreen; max response, %; actives 12% (n = 300,000); in the data active = max response mostly above about 13%, no sharp cut-off; inactive = mostly below about 14%; also: read at 38.3 µM for the half of the compounds with a filed dose; 0% is about no effect
Shiga toxin inh: inhibitors of Shiga toxin in Vero cells. AID 2315. actives 9.2% (n = 290,000). inhibition, % at 38.7 µM. Vero cells, Shiga toxin protein synthesis inhibition reporter; in the data active = inhibition mostly above about 28%, no sharp cut-off; inactive = mostly below about 43%; also: 0% is about no effect
Pf growth 48h: P. falciparum growth inhibition at 48 hours (one generation) | P. falciparum luciferase growth in erythrocytes, 48 h | Potency, µM (series often up to 28.7 µM), for the others: at the top dose activity change, negative = inhibition, most hits filed as inhibitors | actives 5.9% (n = 310,000) | AID 504832; also: potency is read from the fitted curve at half-maximal effect; % is scaled to controls: 0 for no effect and ±100 for the full control effect
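Cell-based growth assay: transgenic P. falciparum expressing firefly luciferase, cultured in red cells within RPMI 1640 containing 0.5% w/v Albumax, 24 mM bicarbonate and gentamycin. A drop in luciferase activity indicates inhibition.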
Pf growth 96h: inhibits malaria parasite growth, 96 h | AID 504834 | actives 6.9% (n = 320,000) | P. falciparum luciferase reporter growth, 96 h | Potency, µM (doses to about 28.7 µM), for the others: at the top dose activity change, negative = inhibition, actives largely listed as inhibitors; also: potency is read from the fitted curve at half-maximal effect; % is scaled to controls: 0 for no effect and ±100 for the full control effect
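P. falciparum expressing integrated firefly luciferase, in erythrocytes at 2% hematocrit, 0.05% parasitemia, incubated with compounds 96 h at 37 C, 5% CO2. Growth inhibition read as loss of luminescence; two-generation exposure targets delayed-death apicoplast inhibitors.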
HCMV inh: inhibitors of human cytomegalovirus; AID 1259415; activity change, negative = inhibition, % at 57.5 µM; HFF cells, HCMV-luciferase reporter, 72 h; stronger effect = lower value; actives 4.5% (n = 410,000); in the data active = activity change below about -60%; inconclusive = no clear call, values can overlap the other calls; inactive = above about -39%; also: % is scaled to controls: 0 for no effect and ±100 for the full control effect
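Steps: HFFs plated, 16 h 37C; compounds added; HCMV-luciferase added to MOI 1 PFU/cell; 72 h 37C; OneGlo reagent, 5 min room temperature; luminescence read, normalized to controls.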
* hit, by the source's call; ? = inconclusive; · = no result shown; ! = not active in a repeat. Hits are enriched below; roughly 21% of the tested compounds scored in any of these assays. Unless noted, calls follow the shape of the dose curve; as a rule, active = well fitted inhibition curve with a large enough effect; inconclusive = small, poorly fitted or top-dose-only effect, or another doubt; inactive = no such curve, though single readings can be large or run the other way.

SMILES	HCV inhibitor	Cycloheximide cs	Shiga toxin inh	Pf growth 48h	Pf growth 96h	HCMV inh
COc1ccc(N(C(=O)CNC(=O)c2cccs2)C(C(=O)NC2CCCC2)c2cccnc2)cc1 (stereo not given)	2%	7	-11	-5%	?	-22
O=C(CN1C(=O)/C(=C/c2c(F)cccc2Cl)Oc2ccccc21)NCc1ccco1	·	39*	77*	?	58%	·
Cc1ccc(-c2csc3nc(CSc4nnc(-c5ccc(Cl)cc5)n4C)[nH]c(=O)c23)cc1	?	13*	-9	-7%	-21%	0
Cc1cc(SCC(=O)Nc2cccc(S(=O)(=O)N3CCOCC3)c2)nc2ccccc12	13µM*	-2	-19	-30%	?	-19
Cc1ccsc1/C=N/Nc1ccc(F)cc1F	13%	44*	91*	?	?	34
COc1cc(OC)c(NC(=O)c2cc(CN3CCOCC3)on2)cc1Cl	·	·	·	·	·	-3
CN(C)C(=O)Oc1ccc(Cl)c2cccnc12	1%	-2	8	2%	28%	-38
COc1cccc(-c2nc(CS(=O)(=O)CC(=O)Nc3ccccc3Cl)c(C)o2)c1	13µM*	2	8	8%	-24%	-24
Cc1noc(C)c1COc1ccccc1C(=O)NNC(=O)c1ccccc1	-8%	·	·	0%	14%	-9
COC(=O)C(=C/C(C)=C/c1cccnc1)C(=O)OC	-20%	-5	-7	?	16%	?
CC(=C\c1ccco1)/C=C(\C#N)C(=O)NCCc1c[nH]c2ccccc12	?	0	-3	-3%	-18%	-73*
CCN(Cc1cnn(C)c1)C(=O)c1ccc(OC2CCN(S(=O)(=O)N(C)C)CC2)cc1	1%	4	16	9%	-8%	-32
CCc1ccccc1N(C)S(=O)(=O)c1ccc2[nH]cc(C(=O)NCCOC)c(=O)c2c1	·	·	·	·	·	0
CC1CN(C(=O)c2cc(S(=O)(=O)N3CCCC3)ccc2Cl)CC(C)O1 (stereo not given)	5%	-2	4	2%	?	7
COc1ccc(C)cc1NC(=O)C1CCN(S(=O)(=O)c2cccc3cccnc23)CC1	-15%	-3	-2	?	21%	16
CCc1ccc(NC(=O)Cn2c(=O)c3cc(Cl)ccc3n3nncc23)cc1	·	·	·	·	·	14
Cc1cc(C(=O)N/N=C/c2cccc(OC(=O)c3ccco3)c2)n[nH]1	18%	46*	34	27%	?	12
O=C(NCCC1=CCCCC1)C1CCN(C(=O)Cc2ccccc2)CC1	9%	-2	-16	7%	11%	4
CCCc1ncc(CN2CCCCC2C(=O)Nc2ccc(Oc3ccccc3)nc2)cn1 (stereo not given)	-4%	·	·	·	·	8
CCN(CC)CCSc1nnc2c3ccccc3n(Cc3ccccc3)c2n1	11µM*	6	-3	5.2µM*	?	?
CCOC(=O)N1CCC2(CC1)CC(=O)c1c(ccc3oc(C(=O)O)c(C)c13)O2	13%	-1	-6	-16%	·	34
Nc1nc2n[nH]nc2c(=O)[nH]1	?	·	·	·	·	-96*
O=C(NN=C1CCCC1)c1sc2ccccc2c1Cl	19%	38*	43*	?	?	5
Cc1ccc(-n2nnnc2SCC(=O)NCC2CCCO2)cc1C (stereo not given)	11%	·	·	?	-28%	-10
Cc1nc(NC(=O)C(C)(C)C)sc1-c1csc(N)n1	·	·	·	·	·	-22
SMILES	HCV inhibitor	Cycloheximide cs	Shiga toxin inh	Pf growth 48h	Pf growth 96h	HCMV inh
C[n+]1ccccc1N1CCN(c2ccccc2Cl)CC1	1%	-2	-3	4.7µM*	?	-16
COc1ccc(NC(=O)CSc2ncccc2C(=O)OC(C)C)cc1OC	7.9µM*	5	6	·	-15%	-87*
COc1ccc(OCC(=O)N/N=C/c2ccc(N(C)C)cc2)cc1	6%	26*	28	22%	?	2
O=C(CN1CCc2ccccc2C1)Nc1ccc(OC(F)(F)F)cc1	8%	-3	6	36%	-1%	47
CCOC(=O)C1CCN(C(=O)c2cccc(S(=O)(=O)NCc3ccccc3)c2)CC1	-21%	·	·	?	?	0
Cc1cc2c3c([nH]c2cc1S(=O)(=O)N1CCC2(CC1)OCCO2)CC(C)(C)CC3=O	?	-3	-5	8.3µM*	?	?
CCS(=O)(=O)N1Cc2ccccc2CC1C(=O)Nc1nc2ccc(C)cc2s1 (stereo not given)	-18%	39*	68*	10%	9%	39
N=c1c(S(=O)(=O)c2ccccc2)cc2c(=O)n3ccccc3nc2n1C1CCCC1	?	-1	-4	?	0%	71
CCN(Cc1ccccc1)Cc1c(O)ccc2c(=O)c(-c3ccccc3Cl)coc12	·	·	·	·	·	-2
Cc1ccc(NC(=O)Nc2ccc3c(c2)OCO3)cc1F	5%	73*	90*	77%	37%	12
COc1ccc2cc(/C=N/NC(=O)c3c(Cl)cnn3C)c(Cl)nc2c1	?	-1	5	-4%	21%	45
CCCCN(C)CCCNC(=O)c1cn(CC)c2ccc(S(=O)(=O)N3CCc4ccccc4C3)cc2c1=O	?	-4	-2	?	80%	-68*!
C/C(=N/Nc1ccc([N+](=O)[O-])cc1)c1ccc(C)cc1C	?	42*	94*	48%	-10%	-63*
